Consider 39 compounds from PubChem BioAssay AID602350 (Broad Institute, 2012).

The structures appear in SMILES notation. Measured potencies and affinities stand elsewhere. Unmarked numbers belong to inactive results.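 How the source made its calls: active means absorbance falls by 30% or more versus neutral controls, with a potency fitted within twice the top valid dose; inconclusive means no clear call, values can overlap the other calls; inactive means change opposite to expected direction, plus the rest.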

The assay deals with Protein disulfide-isomerase (Homo sapiens) (UniProt P07237). Description: PDI inhibitors, insulin aggregation turbidity, dose response, biochemical, absorbance, cherry-picked samples (AID 602350).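 Further: 0% = neutral controls and -100% = rutin hydrate positive control wells.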 The conditions noted are these: recombinant PDI insulin aggregation, absorbance 650 nm, 90 min; series mostly up to 19.5 µM; activity change, negative = inhibition: at the top concentration.
Sequence of Protein disulfide-isomerase (Homo sapiens) (P07237 whole entry, looked up): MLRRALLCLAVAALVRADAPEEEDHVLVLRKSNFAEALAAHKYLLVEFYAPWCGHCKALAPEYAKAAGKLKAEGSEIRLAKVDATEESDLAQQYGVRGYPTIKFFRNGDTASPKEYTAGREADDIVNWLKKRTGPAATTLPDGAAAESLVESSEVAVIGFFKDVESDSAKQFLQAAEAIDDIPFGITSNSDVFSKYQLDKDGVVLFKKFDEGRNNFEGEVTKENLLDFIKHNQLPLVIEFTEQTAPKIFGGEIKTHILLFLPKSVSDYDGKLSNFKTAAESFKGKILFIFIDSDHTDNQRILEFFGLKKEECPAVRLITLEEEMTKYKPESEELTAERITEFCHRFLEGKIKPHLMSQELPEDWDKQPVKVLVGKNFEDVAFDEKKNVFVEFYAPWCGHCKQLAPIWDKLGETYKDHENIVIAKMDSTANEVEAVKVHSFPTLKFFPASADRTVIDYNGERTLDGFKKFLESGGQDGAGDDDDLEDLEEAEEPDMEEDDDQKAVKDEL
For the compound `NC(=O)c1nsc(C(=O)N(CC(=O)NCc2ccc(F)cc2)Cc2ccco2)c1N`, the “activity change, negative = inhibition” value was 0.167%.
Next, `Cc1ccc(SCC(=O)c2sc(-c3ccccc3)nc2C)cc1`: 2.26%; `O=C(NCc1ccccc1)c1cc(C2CCCN(C(=O)C3CCCCC3)C2)on1` (centres undefined): 7.02%.
Take `O=C(/C=C/c1c(F)cccc1Cl)c1ccc(O)cc1`: the “activity change, negative = inhibition” value is -15.5%.
Regarding `CSc1cccc(NC(=O)CN(C)S(=O)(=O)c2ccc(F)cc2)c1`, the “activity change, negative = inhibition” value is -0.96%.
The result for `CC(=O)C1=C(O)C(=O)N(CCc2c[nH]c3ccccc23)C1c1cccc(O)c1` (centres undefined) reads -15.4%.
Consider `CC[C@]12c3[nH]c4cc(-c5ccco5)ccc4c3CCN1C(=O)[C@@H](CC(=O)NCC13CC4CC(CC(C4)C1)C3)C[C@@H]2C(=O)N1CCN(C(=O)c2ccco2)CC1`, for which the “activity change, negative = inhibition” value was 23.1%.
The result for `COc1cccc(NC(=O)CN(C)C(=O)/C=C/c2cc(OC)ccc2OC)c1` reads -3.63%; that for `O=c1[nH]c(C2CCN(S(=O)(=O)c3ccc(C(F)(F)F)cc3)CC2)nc2c1nnn2Cc1ccc(F)cc1`, 14.8%.
The result for `CCOC(=O)c1c(CN2CCN(CCO)CC2)n(C)c2cc(Br)c(OC)cc12` reads 6.16%; that for `COc1cc(C2C(C(C)=O)=C(O)C(=O)N2CCc2c[nH]c3ccccc23)ccc1O` (centres undefined), -21.9%; that for `COc1ccc(OC)c(CN2CCN(Cc3cc(=O)oc4cc(O)ccc34)CC2)c1`, -24.5%.
For `O=C(Nc1ccc(Br)cc1F)c1cccnc1`, the “activity change, negative = inhibition” value is 20%.
Take `O=C1N[C@@H](Cc2c[nH]c3ccccc23)COC(=O)[C@@H](Cc2ccc(F)cc2)C/C=C\C[C@H]1CC(=O)N(CCO)Cc1ccccc1`: the “activity change, negative = inhibition” value was -34.4%.
The result for `Cc1sc(NC(=O)CCl)c(C(=O)c2ccccc2)c1C` reads 1.62%; that for `COC(=O)c1ccc(NC(=S)NCCc2cccc(C)c2)cc1`, 3.66%; that for `COc1ccc(CN(C)C[C@@H]2Oc3c(NS(C)(=O)=O)cccc3C(=O)N([C@H](C)CO)C[C@H]2C)cc1`, -21.9%.
As for `COc1ccc(OC)c2[nH]c(=O)c(CCNC(=O)C(=O)c3c(C)[nH]c4ccccc34)cc12`, the “activity change, negative = inhibition” value was 3.8%.
The result for `Cc1noc(C)c1C(=O)OCC(=O)NCCc1ccc(Cl)cc1` reads 19.9%.
For the compound `Cc1cc2c3c(c1)C1(C(=O)N3C(C)(C)CC2C)C(C#N)=C(N)Oc2n[nH]c(C)c21` (centres undefined), the “activity change, negative = inhibition” value was -14.8%.
Consider `CCCCNC(=O)Nc1ccon1`, for which the “activity change, negative = inhibition” value was 4.27%.
With `COC(=O)c1ccc(COC(=O)CSCC(=O)Nc2ccc(C)cc2C)cc1`, the “activity change, negative = inhibition” value was 5.37%.
Next, `C[C@@H](CN1C2=NC[C@H](Cc3ccc(O)cc3)N2C[C@H]1Cc1ccc(O)cc1)NC(=O)CCC1CCCCC1`: -11.3%; `Cc1ccc(CN(c2ccc(C(=O)NCc3ccccn3)cc2)S(C)(=O)=O)cc1`: -11.6%.
The result for `CCOC(=O)C1(CCOc2ccccc2)CCN(Cc2ccc(C(=O)OC)cc2)CC1` reads 0.786%.
Turning to `CN(C)c1ccc(NC(=O)CN2C(=O)CC(c3ccccc3)=Nc3ccccc32)cc1`, the “activity change, negative = inhibition” value was 14%.
`O=C(NCc1ccccc1CN1CCCC1)c1cc2ccccc2o1`: the “activity change, negative = inhibition” value is -3.18%.
Regarding `Cc1ccc2nsnc2c1NC(=O)c1cccnc1Cl`, the “activity change, negative = inhibition” value was 1.26%.
Take `COc1ccc(C[C@@H]2CN3C(=NC[C@@H]3Cc3ccc(O)cc3)N2C[C@H](C)NC(=O)CCC2CCCCC2)cc1`: the “activity change, negative = inhibition” value was -19.6%.
Consider `O=C(N/N=C/c1cccc([N+](=O)[O-])c1)c1cnccn1`, for which the “activity change, negative = inhibition” value is 21.7%.
The result for `O=C1N[C@@H](Cc2c[nH]c3ccccc23)COC(=O)[C@H](Cc2ccc(F)cc2)C/C=C\C[C@H]1CC(=O)N(CCO)Cc1ccccc1` reads 6.97%; that for `CCc1ccc(NC(=O)Nc2ccncc2)cc1`, 9.58%; that for `CC(C)c1ccc(Nc2nc(CC(=O)O)cs2)cc1`, 2.08%.
For the compound `O=C(Nc1ccccc1)c1cc(C2CCCCN2C(=O)c2ccccc2)on1` (centres undefined), the “activity change, negative = inhibition” value is 13.8%.
Regarding `CC(=O)NC1(c2nnnn2CCOC(=O)Nc2ccc(Cl)cc2)CCCCC1`, the “activity change, negative = inhibition” value is 14.4%.
The result for `C[C@@H]1CN([C@@H](C)CO)C(=O)c2cc(NC(=O)Cc3cn(C)c4ccccc34)ccc2O[C@@H]1CN(C)S(=O)(=O)c1ccc(F)cc1` reads -12.7%; that for `CCOC(=O)c1c(CN(C)C)n(-c2ccc(C)cc2)c2cc(Br)c(O)cc12`, -19%.
On to `COc1ccc(CNC(=O)c2ccc(CS(=O)Cc3cccc(Cl)c3)o2)cc1` (centres undefined), for which the “activity change, negative = inhibition” value was 2.11%.
The result for `NC(Cc1ccc(C(F)(F)F)cc1)c1csc(Nc2ccc(C(=O)NCCCO)cn2)n1` (centres undefined) reads -1.16%.
